# Reference: article PMC7862700, “An all-to-all approach to the identification of sequence-specific readers for epigenetic DNA modifications on cytosine”
# Key:
# Test in all cases: DAPPL (digital affinity profiling via proximity ligation, sequencing); 10 mM Tris-HCl pH 7.5, 50 mM NaCl, 1 mM DTT, 4% glycerol, room temperature, 30 min; GST-TFs on glutathione beads, 16-mer random dsDNA library, 0.1% formaldehyde crosslink after washing; high values mean tight binding
# FLI1 = biological target: T1, FLI1 (Homo sapiens, UniProt Q01543 1-452); details: protein: recombinant; tags: N-terminal GST; dsDNA, one strand shown
# T1 sequence: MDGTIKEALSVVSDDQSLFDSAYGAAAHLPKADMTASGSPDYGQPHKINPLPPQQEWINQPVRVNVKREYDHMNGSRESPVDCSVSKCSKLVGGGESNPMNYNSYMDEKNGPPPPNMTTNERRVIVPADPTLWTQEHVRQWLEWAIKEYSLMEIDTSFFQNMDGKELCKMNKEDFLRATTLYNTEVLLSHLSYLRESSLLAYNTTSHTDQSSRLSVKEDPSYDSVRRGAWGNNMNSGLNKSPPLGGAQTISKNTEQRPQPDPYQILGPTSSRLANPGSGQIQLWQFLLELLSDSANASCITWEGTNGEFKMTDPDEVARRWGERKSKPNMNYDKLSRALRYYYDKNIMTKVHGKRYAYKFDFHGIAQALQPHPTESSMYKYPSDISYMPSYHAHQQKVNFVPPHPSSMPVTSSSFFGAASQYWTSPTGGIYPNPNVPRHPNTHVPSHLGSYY
# Procedure, shortened: (§1)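 Binding signal is each hexamer's read frequency for a factor divided by its frequency in the tag-only sample. The factors were GST-fused human transcription factors from yeast, captured on glutathione beads, DNA-barcoded and pooled with that sample. Pools were incubated with 200 nmole of a random double-stranded 16-mer DNA library in Tris/NaCl/DTT/glycerol buffer at room temperature for 30 min, then washed, crosslinked with 0.1% formaldehyde, proximity-ligated with BsaI/T4 ligase (1 h, 37 °C), PCR-amplified and sequenced on an Illumina NextSeq500.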
# ELK1 = biological target: T2, ELK1 (Homo sapiens, UniProt P19419 1-428); details: protein: recombinant; tags: N-terminal GST; dsDNA, one strand shown
# T2 sequence: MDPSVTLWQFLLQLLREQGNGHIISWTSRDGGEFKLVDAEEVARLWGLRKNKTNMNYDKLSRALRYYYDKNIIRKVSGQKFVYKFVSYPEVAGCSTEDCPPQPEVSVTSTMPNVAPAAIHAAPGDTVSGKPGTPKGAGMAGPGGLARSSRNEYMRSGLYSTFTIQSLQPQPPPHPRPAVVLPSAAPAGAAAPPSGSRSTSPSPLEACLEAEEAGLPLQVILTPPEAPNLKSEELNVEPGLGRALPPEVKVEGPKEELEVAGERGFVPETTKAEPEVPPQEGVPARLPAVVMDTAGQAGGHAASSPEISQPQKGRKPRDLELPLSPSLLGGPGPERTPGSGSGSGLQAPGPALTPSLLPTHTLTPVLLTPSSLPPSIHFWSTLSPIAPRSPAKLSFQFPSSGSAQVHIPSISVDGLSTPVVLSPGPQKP
# Procedure, shortened: as §1
# GABPA = biological target: T3, GABPA (Homo sapiens, UniProt Q06546 1-454); details: protein: recombinant; tags: N-terminal GST; dsDNA, one strand shown
# T3 sequence: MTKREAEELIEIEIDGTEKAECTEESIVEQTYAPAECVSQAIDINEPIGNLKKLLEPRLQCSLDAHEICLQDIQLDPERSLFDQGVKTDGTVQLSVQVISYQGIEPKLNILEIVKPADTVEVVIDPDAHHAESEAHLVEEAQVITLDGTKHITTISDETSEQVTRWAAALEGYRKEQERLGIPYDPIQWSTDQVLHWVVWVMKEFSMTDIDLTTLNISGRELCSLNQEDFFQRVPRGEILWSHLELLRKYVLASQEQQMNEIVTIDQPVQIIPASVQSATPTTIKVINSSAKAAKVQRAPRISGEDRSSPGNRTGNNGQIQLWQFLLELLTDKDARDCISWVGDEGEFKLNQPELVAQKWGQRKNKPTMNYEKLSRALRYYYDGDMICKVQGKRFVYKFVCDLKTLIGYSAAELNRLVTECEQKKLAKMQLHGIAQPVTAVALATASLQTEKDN
# Procedure, shortened: as §1
# ERG = biological target: T4, ERG (Homo sapiens, UniProt P11308 1-479); details: protein: recombinant; tags: N-terminal GST; dsDNA, one strand shown
# T4 sequence: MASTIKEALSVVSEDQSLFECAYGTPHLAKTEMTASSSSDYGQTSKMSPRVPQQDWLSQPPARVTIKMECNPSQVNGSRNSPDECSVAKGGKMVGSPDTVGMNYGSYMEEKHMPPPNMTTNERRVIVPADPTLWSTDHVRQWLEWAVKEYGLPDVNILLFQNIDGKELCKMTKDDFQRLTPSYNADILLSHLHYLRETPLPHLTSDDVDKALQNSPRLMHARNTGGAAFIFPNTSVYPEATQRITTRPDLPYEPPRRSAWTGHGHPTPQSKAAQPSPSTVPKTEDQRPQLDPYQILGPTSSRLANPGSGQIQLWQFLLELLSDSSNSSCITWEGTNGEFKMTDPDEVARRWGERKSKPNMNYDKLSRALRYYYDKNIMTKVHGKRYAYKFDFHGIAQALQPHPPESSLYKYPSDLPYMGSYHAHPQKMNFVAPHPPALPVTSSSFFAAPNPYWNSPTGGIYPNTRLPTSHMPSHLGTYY
# Procedure, shortened: as §1
# ELF1 = ELF1 (Homo sapiens, UniProt P32519 1-619); details: protein: recombinant; tags: N-terminal GST; dsDNA, one strand shown
# Sequence of ELF1 (P32519 whole entry): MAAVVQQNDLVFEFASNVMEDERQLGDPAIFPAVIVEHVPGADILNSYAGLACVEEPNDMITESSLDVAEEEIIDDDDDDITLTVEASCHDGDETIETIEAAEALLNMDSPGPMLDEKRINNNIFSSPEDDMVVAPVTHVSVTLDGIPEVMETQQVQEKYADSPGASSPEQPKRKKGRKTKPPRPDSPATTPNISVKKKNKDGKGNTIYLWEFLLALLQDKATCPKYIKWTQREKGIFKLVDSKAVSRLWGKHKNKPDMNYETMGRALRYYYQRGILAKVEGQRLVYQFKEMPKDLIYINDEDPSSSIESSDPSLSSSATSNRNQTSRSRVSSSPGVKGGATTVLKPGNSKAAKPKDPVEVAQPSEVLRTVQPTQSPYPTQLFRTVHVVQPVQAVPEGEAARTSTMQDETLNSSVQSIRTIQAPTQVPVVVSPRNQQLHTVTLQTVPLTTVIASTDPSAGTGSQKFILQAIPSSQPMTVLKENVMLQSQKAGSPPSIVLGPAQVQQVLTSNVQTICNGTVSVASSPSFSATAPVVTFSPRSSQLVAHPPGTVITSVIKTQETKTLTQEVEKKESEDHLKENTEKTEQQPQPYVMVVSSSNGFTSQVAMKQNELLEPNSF
# Procedure, shortened: as §1
# EHF = biological target: T5, EHF (Homo sapiens, UniProt Q9NZC4 1-300); details: protein: recombinant; tags: N-terminal GST; dsDNA, one strand shown
# T5 sequence: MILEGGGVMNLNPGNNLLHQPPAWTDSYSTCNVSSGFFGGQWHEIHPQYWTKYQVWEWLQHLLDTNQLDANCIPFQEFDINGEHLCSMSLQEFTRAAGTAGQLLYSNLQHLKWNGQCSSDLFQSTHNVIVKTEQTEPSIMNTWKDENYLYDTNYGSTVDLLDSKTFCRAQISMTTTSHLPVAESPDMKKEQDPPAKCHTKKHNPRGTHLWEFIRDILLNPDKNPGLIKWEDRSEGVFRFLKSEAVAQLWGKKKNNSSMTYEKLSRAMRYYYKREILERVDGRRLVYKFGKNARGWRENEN
# Procedure, shortened: as §1
# SPI1 = SPI1 (Homo sapiens, UniProt P17947 1-270); details: protein: recombinant; tags: N-terminal GST; dsDNA, one strand shown
# Procedure, shortened: as §1
# SPIB = SPIB (Homo sapiens, UniProt Q01892 1-262); details: protein: recombinant; tags: N-terminal GST; dsDNA, one strand shown
# Sequence of SPIB (Q01892 whole entry): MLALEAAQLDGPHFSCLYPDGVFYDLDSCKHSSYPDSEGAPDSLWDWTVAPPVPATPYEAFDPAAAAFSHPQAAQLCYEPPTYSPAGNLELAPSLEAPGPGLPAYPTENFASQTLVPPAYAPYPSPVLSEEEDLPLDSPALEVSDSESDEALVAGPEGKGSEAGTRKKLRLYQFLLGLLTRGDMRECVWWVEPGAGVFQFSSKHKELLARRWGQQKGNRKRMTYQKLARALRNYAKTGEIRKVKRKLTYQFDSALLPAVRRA
# Procedure, shortened: as §1
# ELK3 = biological target: T6, ELK3 (Homo sapiens, UniProt P41970 1-407); details: protein: recombinant; tags: N-terminal GST; dsDNA, one strand shown
# T6 sequence: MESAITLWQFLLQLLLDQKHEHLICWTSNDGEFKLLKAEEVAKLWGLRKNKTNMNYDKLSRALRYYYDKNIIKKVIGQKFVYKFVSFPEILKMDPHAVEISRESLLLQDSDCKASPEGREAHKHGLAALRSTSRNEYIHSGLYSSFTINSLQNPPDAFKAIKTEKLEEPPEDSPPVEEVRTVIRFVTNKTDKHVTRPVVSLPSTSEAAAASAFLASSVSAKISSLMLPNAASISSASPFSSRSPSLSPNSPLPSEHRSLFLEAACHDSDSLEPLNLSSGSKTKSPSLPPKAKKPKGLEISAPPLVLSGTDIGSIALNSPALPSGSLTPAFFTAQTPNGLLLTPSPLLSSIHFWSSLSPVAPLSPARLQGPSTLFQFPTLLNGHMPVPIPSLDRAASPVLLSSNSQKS
# Procedure, shortened: as §1
# FEV = biological target: T7, FEV (Homo sapiens, UniProt Q99581 1-238); details: protein: recombinant; tags: N-terminal GST; dsDNA, one strand shown
# T7 sequence: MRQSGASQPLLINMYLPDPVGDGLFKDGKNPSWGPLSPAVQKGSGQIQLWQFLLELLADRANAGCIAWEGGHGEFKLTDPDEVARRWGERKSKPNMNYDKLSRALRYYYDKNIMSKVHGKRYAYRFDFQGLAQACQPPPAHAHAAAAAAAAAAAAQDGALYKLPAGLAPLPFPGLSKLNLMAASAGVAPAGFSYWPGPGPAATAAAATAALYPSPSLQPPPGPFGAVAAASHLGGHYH
# Procedure, shortened: as §1
# ETV5 = ETV5 (Homo sapiens, UniProt P41161 1-510); details: protein: recombinant; tags: N-terminal GST; dsDNA, one strand shown
# Sequence of ETV5 (P41161 whole entry): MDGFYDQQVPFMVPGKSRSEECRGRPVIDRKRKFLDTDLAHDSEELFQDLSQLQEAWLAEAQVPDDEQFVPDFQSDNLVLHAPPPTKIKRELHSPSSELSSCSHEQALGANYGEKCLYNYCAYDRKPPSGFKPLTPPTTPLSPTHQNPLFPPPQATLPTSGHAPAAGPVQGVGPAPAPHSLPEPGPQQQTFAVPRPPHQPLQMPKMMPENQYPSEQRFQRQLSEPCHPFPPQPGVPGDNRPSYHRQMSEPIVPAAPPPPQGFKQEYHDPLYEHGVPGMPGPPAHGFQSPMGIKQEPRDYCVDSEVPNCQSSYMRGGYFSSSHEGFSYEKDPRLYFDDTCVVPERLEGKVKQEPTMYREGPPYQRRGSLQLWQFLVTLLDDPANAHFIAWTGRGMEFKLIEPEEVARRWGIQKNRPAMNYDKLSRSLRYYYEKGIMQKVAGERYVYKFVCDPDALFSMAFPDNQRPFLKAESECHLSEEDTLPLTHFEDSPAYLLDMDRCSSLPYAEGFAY
# Procedure, shortened: as §1
# HSF1 = HSF1 (Homo sapiens, UniProt Q00613 1-529); details: protein: recombinant; tags: N-terminal GST; chain copies: 3; dsDNA, one strand shown
# Sequence of HSF1 (Q00613 whole entry): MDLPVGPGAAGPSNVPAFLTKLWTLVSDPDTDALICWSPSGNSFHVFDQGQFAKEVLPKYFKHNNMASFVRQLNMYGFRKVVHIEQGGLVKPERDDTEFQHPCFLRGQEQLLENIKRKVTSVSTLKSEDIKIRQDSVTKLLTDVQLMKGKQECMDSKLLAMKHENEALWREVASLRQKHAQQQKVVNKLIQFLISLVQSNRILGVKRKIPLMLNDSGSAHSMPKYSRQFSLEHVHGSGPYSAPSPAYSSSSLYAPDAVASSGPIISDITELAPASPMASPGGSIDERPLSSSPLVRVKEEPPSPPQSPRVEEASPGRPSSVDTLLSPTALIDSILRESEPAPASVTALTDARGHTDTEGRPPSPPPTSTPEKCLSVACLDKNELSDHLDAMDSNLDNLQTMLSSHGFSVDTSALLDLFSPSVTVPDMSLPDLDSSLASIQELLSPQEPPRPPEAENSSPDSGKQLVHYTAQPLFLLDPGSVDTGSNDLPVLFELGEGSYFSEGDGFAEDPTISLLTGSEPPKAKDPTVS
# Procedure, shortened: as §1
# SPIC = biological target: T8, SPIC (Homo sapiens, UniProt Q8N5J4 1-248); details: protein: recombinant; tags: N-terminal GST; dsDNA, one strand shown
# T8 sequence: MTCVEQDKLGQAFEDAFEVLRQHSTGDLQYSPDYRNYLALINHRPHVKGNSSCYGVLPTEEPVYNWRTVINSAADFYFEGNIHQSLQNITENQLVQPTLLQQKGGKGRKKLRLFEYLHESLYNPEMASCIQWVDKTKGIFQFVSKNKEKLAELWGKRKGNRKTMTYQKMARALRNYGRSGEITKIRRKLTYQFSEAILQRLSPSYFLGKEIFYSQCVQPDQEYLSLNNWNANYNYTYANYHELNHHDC
# Procedure, shortened: as §1
# ELF4 = ELF4 (Homo sapiens, UniProt Q99607 1-663); details: protein: recombinant; tags: N-terminal GST; dsDNA, one strand shown
# Sequence of ELF4 (Q99607 whole entry): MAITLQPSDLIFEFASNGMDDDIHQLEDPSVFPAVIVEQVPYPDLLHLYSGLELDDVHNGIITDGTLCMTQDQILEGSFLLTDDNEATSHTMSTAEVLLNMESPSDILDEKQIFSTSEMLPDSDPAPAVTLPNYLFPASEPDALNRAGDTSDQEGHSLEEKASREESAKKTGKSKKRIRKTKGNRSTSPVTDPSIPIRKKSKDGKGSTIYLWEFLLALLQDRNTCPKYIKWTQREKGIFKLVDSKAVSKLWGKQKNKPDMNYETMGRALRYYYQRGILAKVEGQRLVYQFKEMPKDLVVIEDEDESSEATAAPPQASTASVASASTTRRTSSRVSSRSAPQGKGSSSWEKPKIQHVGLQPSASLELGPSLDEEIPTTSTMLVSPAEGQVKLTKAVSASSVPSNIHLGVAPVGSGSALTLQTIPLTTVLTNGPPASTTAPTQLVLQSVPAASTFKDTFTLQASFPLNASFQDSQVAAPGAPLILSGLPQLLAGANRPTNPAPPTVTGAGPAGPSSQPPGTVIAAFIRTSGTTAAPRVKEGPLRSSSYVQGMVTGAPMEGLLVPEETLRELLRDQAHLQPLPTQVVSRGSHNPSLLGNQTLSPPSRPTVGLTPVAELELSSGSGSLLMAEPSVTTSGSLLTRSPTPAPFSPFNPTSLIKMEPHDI
# Procedure, shortened: as §1
# ELK4 = biological target: T9, ELK4 (Homo sapiens, UniProt P28324-2 1-405); details: protein: recombinant; tags: N-terminal GST; dsDNA, one strand shown
# T9 sequence: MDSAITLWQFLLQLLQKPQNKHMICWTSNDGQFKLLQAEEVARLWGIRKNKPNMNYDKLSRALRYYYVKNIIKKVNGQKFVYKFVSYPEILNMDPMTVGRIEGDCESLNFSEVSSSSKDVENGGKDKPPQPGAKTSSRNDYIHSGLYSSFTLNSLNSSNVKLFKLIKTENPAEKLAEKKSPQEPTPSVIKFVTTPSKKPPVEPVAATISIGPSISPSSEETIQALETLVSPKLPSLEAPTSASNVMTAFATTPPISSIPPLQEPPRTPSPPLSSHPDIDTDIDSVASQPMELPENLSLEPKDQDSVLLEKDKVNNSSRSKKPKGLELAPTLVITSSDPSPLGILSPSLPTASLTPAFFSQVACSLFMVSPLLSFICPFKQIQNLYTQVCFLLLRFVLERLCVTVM
# Procedure, shortened: as §1
# ETV2 = biological target: T10, ETV2 (Homo sapiens, UniProt O00321 1-342); details: protein: recombinant; tags: N-terminal GST; dsDNA, one strand shown
# T10 sequence: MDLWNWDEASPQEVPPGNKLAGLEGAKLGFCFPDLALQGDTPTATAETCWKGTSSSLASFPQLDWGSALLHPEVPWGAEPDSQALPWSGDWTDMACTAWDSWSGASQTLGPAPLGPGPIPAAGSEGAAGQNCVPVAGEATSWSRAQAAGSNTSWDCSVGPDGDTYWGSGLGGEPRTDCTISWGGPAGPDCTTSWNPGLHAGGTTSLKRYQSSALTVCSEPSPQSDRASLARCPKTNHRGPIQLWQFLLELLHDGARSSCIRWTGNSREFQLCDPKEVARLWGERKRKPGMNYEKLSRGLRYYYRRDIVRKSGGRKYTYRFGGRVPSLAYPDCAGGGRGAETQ
# Procedure, shortened: as §1
# ELF3 = biological target: T11, ELF3 (Homo sapiens, UniProt P78545 1-371); details: protein: recombinant; tags: N-terminal GST; dsDNA, one strand shown
# T11 sequence: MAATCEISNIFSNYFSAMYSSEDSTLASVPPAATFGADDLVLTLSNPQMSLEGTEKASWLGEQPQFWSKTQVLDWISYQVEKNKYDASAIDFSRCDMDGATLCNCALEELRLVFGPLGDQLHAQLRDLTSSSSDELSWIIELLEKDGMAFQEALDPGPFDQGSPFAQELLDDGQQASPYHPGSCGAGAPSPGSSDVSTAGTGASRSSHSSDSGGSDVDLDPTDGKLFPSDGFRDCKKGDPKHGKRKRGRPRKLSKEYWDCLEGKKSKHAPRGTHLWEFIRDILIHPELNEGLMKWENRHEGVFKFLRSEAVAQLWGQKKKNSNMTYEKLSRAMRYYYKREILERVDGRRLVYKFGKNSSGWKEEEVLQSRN
# Procedure, shortened: as §1
# CRX = CRX (Homo sapiens, UniProt O43186 1-299); details: protein: recombinant; tags: N-terminal GST; dsDNA, one strand shown
# Sequence of CRX (O43186 whole entry): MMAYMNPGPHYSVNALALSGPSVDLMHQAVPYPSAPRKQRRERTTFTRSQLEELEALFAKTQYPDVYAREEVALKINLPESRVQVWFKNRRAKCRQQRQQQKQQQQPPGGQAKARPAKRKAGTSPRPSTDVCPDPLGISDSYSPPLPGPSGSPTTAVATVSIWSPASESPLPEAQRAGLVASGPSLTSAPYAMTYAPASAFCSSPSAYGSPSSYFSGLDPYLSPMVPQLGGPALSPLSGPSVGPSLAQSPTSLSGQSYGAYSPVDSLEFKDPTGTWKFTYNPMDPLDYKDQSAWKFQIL
# Procedure, shortened: as §1
# ETV1 = ETV1 (Homo sapiens, UniProt P50549 1-477); details: protein: recombinant; tags: N-terminal GST; dsDNA, one strand shown
# Sequence of ETV1 (P50549 whole entry): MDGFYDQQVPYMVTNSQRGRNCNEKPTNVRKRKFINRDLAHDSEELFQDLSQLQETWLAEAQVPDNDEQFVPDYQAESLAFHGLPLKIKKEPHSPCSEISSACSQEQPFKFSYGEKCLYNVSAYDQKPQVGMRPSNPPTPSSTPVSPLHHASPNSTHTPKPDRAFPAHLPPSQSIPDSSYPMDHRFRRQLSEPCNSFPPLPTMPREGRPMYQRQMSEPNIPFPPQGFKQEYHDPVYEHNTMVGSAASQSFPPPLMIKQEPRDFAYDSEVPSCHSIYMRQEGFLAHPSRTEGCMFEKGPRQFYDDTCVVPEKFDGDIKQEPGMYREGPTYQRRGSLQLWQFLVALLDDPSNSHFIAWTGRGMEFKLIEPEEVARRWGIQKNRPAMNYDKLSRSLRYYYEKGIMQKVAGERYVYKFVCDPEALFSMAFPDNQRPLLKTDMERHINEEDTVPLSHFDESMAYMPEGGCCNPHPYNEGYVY
# Procedure, shortened: as §1
sequence,measurement,setting,value
TTTGTG,binding signal,FLI1,"1.31 fold enrichment (6-mer frequency, TF over GST control)"
same,binding signal,ELK1,"1.2 fold enrichment (6-mer frequency, TF over GST control)"
same,binding signal,GABPA,"1.13 fold enrichment (6-mer frequency, TF over GST control)"
same,binding signal,ERG,"1.14 fold enrichment (6-mer frequency, TF over GST control)"
same,binding signal,ELF1,"1.09 fold enrichment (6-mer frequency, TF over GST control)"
same,binding signal,EHF,"1.15 fold enrichment (6-mer frequency, TF over GST control)"
same,binding signal,SPI1,"1.12 fold enrichment (6-mer frequency, TF over GST control)"
same,binding signal,SPIB,"1.09 fold enrichment (6-mer frequency, TF over GST control)"
same,binding signal,ELK3,"1.17 fold enrichment (6-mer frequency, TF over GST control)"
same,binding signal,FEV,"1.23 fold enrichment (6-mer frequency, TF over GST control)"
same,binding signal,ETV5,"1.17 fold enrichment (6-mer frequency, TF over GST control)"
same,binding signal,HSF1,"1.12 fold enrichment (6-mer frequency, TF over GST control)"
same,binding signal,SPIC,"1.15 fold enrichment (6-mer frequency, TF over GST control)"
same,binding signal,ELF4,"1.19 fold enrichment (6-mer frequency, TF over GST control)"
same,binding signal,ELK4,"1.38 fold enrichment (6-mer frequency, TF over GST control)"
same,binding signal,ETV2,"1.25 fold enrichment (6-mer frequency, TF over GST control)"
same,binding signal,ELF3,"1.27 fold enrichment (6-mer frequency, TF over GST control)"
same,binding signal,CRX,"1.29 fold enrichment (6-mer frequency, TF over GST control)"
same,binding signal,ETV1,"1.1 fold enrichment (6-mer frequency, TF over GST control)"
